Test systems include T-47D breast; BT-549 breast; MDA-MB-435 melanoma; SW-620 colon; MCF7 breast; HCT-116 colon; HCC-2998 colon; KM12 colon.
Common to all, as to experiment: NCI-60 one-dose screen, 48 h (100 = growth as untreated, 0 = no growth, -100 = all killed)
What all share (conditions): 10 µM unless noted

The results in this text go back to PubChem BioAssay (NCI).

About 83,000 compounds went through this panel and 20% of them were active in at least one assay; those are over-represented in the sample as a whole.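 Compound tested at a single concentration for 48 hours in 96-well plates; a percent growth value below 10 was scored as active.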 Values without a mark were called inactive. The source made the active and inactive calls.

As for `Nc1nc(Nc2cccnc2)sc1C(=O)c1ccccc1F`, the growth was 33% in the assay on T-47D breast; 12.2% with BT-549 breast; 39.2% with MDA-MB-435 melanoma; 34.5% in the assay with SW-620 colon; 9.37% (active) with MCF7 breast; 3.8% (active) in the assay with HCT-116 colon. Besides, the growth in the assay with HCC-2998 colon was 69.5%; with KM12 colon, 5.5% (active).
As to `COc1ccc(-c2cc(-c3cc(OC)c(OC)c(OC)c3)c(C#N)c(=O)n2CCCCC(=O)O)cc1`, the growth was 72.6% in the assay with T-47D breast; 102% in the assay with BT-549 breast; 80.2% in the assay on MDA-MB-435 melanoma; 98% with SW-620 colon; 93.2% in the assay with MCF7 breast; 94.1% in the assay on HCT-116 colon. Besides, the growth in the assay with HCC-2998 colon is 105%; with KM12 colon, 94.6%.
As to `Nc1nc(CSc2n[nH]c(N)n2)nc(Nc2ccccc2)n1`, the growth in the assay on T-47D breast is 94.5%; in the assay on BT-549 breast it was 95.7%; in the assay with MDA-MB-435 melanoma, 94.7%; in the assay with SW-620 colon, 99%; in the assay with MCF7 breast it was 93.3%; with HCT-116 colon, 105%. Besides, the growth is 110% in the assay on HCC-2998 colon and 98.4% in the assay on KM12 colon.
For `CS(=O)(=O)Nc1cc(-c2ccc3ncnc(Nc4ccc(F)c(Cl)c4)c3c2)cnc1Cl`, the growth with T-47D breast was -7.45% (active); in the assay on BT-549 breast, -21.7% (active); in the assay on MDA-MB-435 melanoma it was 9.94% (active); in the assay on SW-620 colon, 13.8%; in the assay with MCF7 breast it was 5.44% (active); with HCT-116 colon it was 1.28% (active). The growth with HCC-2998 colon is 16.1%; with KM12 colon, 7.66% (active).
Turning to `COc1ccc2c(c1)oc1c(C)c3c(c(C)c12)C(=O)N(Nc1ccccc1)C3=O`, the growth with T-47D breast is 88.1%; in the assay on BT-549 breast, 91.6%; in the assay on MDA-MB-435 melanoma it was 104%; in the assay with SW-620 colon, 110%; with MCF7 breast it was 94.7%; with HCT-116 colon, 96%. Moreover, the growth in the assay with HCC-2998 colon was 105%; with KM12 colon, 97.4%.
Take `CCN(CC)CC(=O)Nc1ccc2ncnc(Nc3ccc(Oc4cccc(F)c4)c(Cl)c3)c2c1`: the growth in the assay on T-47D breast was 54.5%; in the assay on BT-549 breast it was 78.5%; in the assay with MDA-MB-435 melanoma, 75%; with SW-620 colon, 67.6%; with MCF7 breast, 52.9%; in the assay on HCT-116 colon it was 64.7%. For the same molecule, the growth in the assay on HCC-2998 colon was 53.1%; in the assay with KM12 colon, 51.5%.
`CN1Cn2c(ccc2C(F)(F)F)C(=O)CS1(=O)=O`: the growth was 115% in the assay on T-47D breast; 105% in the assay with BT-549 breast; 103% in the assay on MDA-MB-435 melanoma; 104% with SW-620 colon; 98.4% in the assay on MCF7 breast; 94.9% in the assay on HCT-116 colon. The growth with HCC-2998 colon is 104%; with KM12 colon, 110%.
Regarding `Cc1ccc2c(c1)C(C)Cc1c(ncnc1-n1cnc3cc(C)ccc31)N2C` (stereo not given), the growth with T-47D breast is 55.9%; in the assay with BT-549 breast, -0.751% (active); with MDA-MB-435 melanoma, 4.21% (active); with SW-620 colon, 22.7%; with MCF7 breast, 12.6%; with HCT-116 colon, 11.2%. Further, the growth in the assay on HCC-2998 colon was 21.7%; with KM12 colon, 16.5%.
Turning to `CN1CCN(c2ccc(/C=C/C(=O)c3ccc(O)cc3)cc2)CC1`, the growth is 83.6% in the assay on T-47D breast; 97.7% with BT-549 breast; 100% in the assay with MDA-MB-435 melanoma; 99.5% in the assay on SW-620 colon; 89.7% in the assay on MCF7 breast; 99.2% in the assay on HCT-116 colon. Moreover, the growth in the assay with HCC-2998 colon is 102%; in the assay with KM12 colon it was 101%.
On to `CCCNNC(=O)/C=C/c1ccc(CNCCc2c(C)[nH]c3ccccc23)cc1`, for which the growth in the assay with T-47D breast is -7.33% [2.5 µM] (active); in the assay on BT-549 breast, 62.2% [2.5 µM]; in the assay with MDA-MB-435 melanoma, 14% [2.5 µM]; with SW-620 colon, 10.7% [2.5 µM]; in the assay with MCF7 breast it was 24.2% [2.5 µM]; in the assay with HCT-116 colon it was 0.525% [2.5 µM] (active). Moreover, the growth in the assay on HCC-2998 colon is 13.3% [2.5 µM]; in the assay with KM12 colon, 28.8% [2.5 µM].
Consider `Cc1ccc(NC(=O)N/C(N)=N/c2nc(=O)c3ccccc3s2)cc1`, for which the growth in the assay on T-47D breast is 109%; in the assay on BT-549 breast, 86.4%; with MDA-MB-435 melanoma, 87.5%; in the assay on SW-620 colon, 92.7%; with MCF7 breast it was 84.9%; in the assay on HCT-116 colon it was 94.1%. Moreover, the growth in the assay on HCC-2998 colon was 102%; in the assay with KM12 colon it was 103%.
As to `Cn1cc(C2=C(c3cccc4ccccc34)C(=O)NC2=O)c2cc(Br)ccc21`, the growth with T-47D breast was 81.3%; with BT-549 breast it was 109%; in the assay with MDA-MB-435 melanoma, 95.7%; in the assay on SW-620 colon, 96.1%; in the assay with MCF7 breast, 84.3%; in the assay with HCT-116 colon, 71.3%. Moreover, the growth in the assay on HCC-2998 colon is 126%; with KM12 colon, 89.7%.
As for `COc1cc(-c2nc3occn3c2-c2ccnc(NCCCNS(=O)(=O)c3ccc(O)cc3)n2)ccc1F`, the growth in the assay with T-47D breast was 84.8%; in the assay with BT-549 breast it was 116%; in the assay on MDA-MB-435 melanoma, 47.7%; in the assay on SW-620 colon, 115%; in the assay on MCF7 breast it was 92.1%; in the assay with HCT-116 colon, 86.1%. In addition, the growth with HCC-2998 colon was 112%; in the assay with KM12 colon, 99.8%.
Take `COc1ccc(C(=O)N/N=C/c2ccc(O)cc2O)cc1Nc1ccnc(C(F)(F)F)c1`: the growth was 21.6% in the assay with T-47D breast; 55.6% in the assay on BT-549 breast; 32.7% in the assay on MDA-MB-435 melanoma; 35.8% in the assay on SW-620 colon; 21.9% in the assay with MCF7 breast; 15.6% with HCT-116 colon. In addition, the growth in the assay with HCC-2998 colon is 40.9%; in the assay with KM12 colon, 69.4%.
Turning to `COc1ccc(-c2csc(NC(=O)CN3CCN(CCO)CC3)n2)cc1NS(=O)(=O)c1cccc2c(N(C)C)cccc12`, the growth was 72% with T-47D breast; 82.1% in the assay on BT-549 breast; 57.3% in the assay with MDA-MB-435 melanoma; 84.1% with SW-620 colon; 59.6% with MCF7 breast; 73.5% in the assay with HCT-116 colon. Also, the growth in the assay on HCC-2998 colon was 73.2%; with KM12 colon it was 77.2%.
